Experimental data: the OligoGym collection

target: ZNF32; assay: pooled miR-30 sensor sort-seq; sequence = guide strand; details: shRNA
Note: reference of the scale not given here.

| Sequence | sensor-assay potency score (higher = more potent) |
| --- | --- |
| TTAGACTACCTTTTTGCCGGAA | -0.355 |
| TTGATGTGTAACAAGATTGCCT | 0.254 |
| TATCCCAGCTTGAGGATCCTGT | -0.615 |
| TAGTGTCTTCGAATCTGGGGAT | -0.0716 |
| TGTAGTGTCTTCGAATCTGGGG | 0.479 |
| TAACGTTAGACTACCTTTTTGC | -0.0672 |
| TGAATCTTCCTGTAGTGTCTTC | -0.275 |
| TCTTCCTGTAGTGTCTTCGAAT | -1.44 |
| TTGAGGATCCTGTAGCCTCAGA | -1.2 |
| TCTTCCATGACAGTCCAGCAGG | -1.26 |
| TTGAAGAACGCTACATTCTGGG | 0.82 |
| ATATCTTCCATGACAGTCCAGC | -0.761 |

target: ZNF343; assay: as above; details: shRNA

| Sequence | sensor-assay potency score (higher = more potent) |
| --- | --- |
| ATAGTCTCTACATTTTCCCCAT | -0.495 |
| TTGACTTGTCACAAAAGCCTCG | -0.0132 |
| TTTGATGAGATCTGAGTTCTGG | 0.519 |
| TAGAAGGCAAGCCTTTCGCTTT | -0.611 |
| TTGATGAGATCTGAGTTCTGGC | 0.144 |
| TTTCGCTTTATGATTTTGGGTC | -0.0502 |
| TTTGACTTATGACTAAAGCCTC | -0.874 |
| TTGACTTCTGGCTAAAACCTCG | -0.583 |
| TTGACTTATGACTAAAGCCTCG | -0.75 |
| TTGAGGATGGACTTACTTCTAA | -0.709 |
| TATCATTAGAAGGCAAGCCTTT | -0.78 |
| TACATGTTGACTGAGGAACTGC | -0.356 |

target: ZNF383; assay: as above; details: shRNA

| Sequence | sensor-assay potency score (higher = more potent) |
| --- | --- |
| TAAATTGTGAGTTCTGACTAAA | -0.929 |
| TAAGATTTGAGCAATAACTAAA | -1.31 |
| TTGAGCAATAACTAAAGGCCTT | -0.458 |
| TATATTCCAAAACATCTCCAAA | -1.29 |
| TCTCTGATGTTGAACAAGCTTT | -0.743 |
| TAACATGTGAACCACAACTAAA | -1.41 |
| TTGAACAAGCTTTGAGCTCTGG | 0.42 |
| TTGAATAAATTGTGAGTTCTGA | -0.124 |
| TTCTATTTCATAAACTTCCTTC | -0.0685 |
| TTCTTTAGAGATAATAACTTGG | -0.196 |
| TAACTTGGTTTCACACATCGAT | 0.203 |

target: ZNF384; assay: as above; details: shRNA

| Sequence | sensor-assay potency score (higher = more potent) |
| --- | --- |
| TTGAGCTTGAGCCTGGGCCTGG | -0.952 |
| ATAAGGGTCATTCATCTCGGGC | -1.42 |
| TTATCTTTGTTGTGTTGCCGTC | 0.0211 |
| TTGTGTTCTCGATCTGACCTGA | 0.373 |
| TTTATCTTTGTTGTGTTGCCGT | 0.173 |
